Test results from PubChem BioAssay.
Calls of active or inactive are those of the source.

Columns and labels:
[1] = optical density shifts of acrAB sulA E. coli – strain DRC41, OD650, 48 h, E. coli filamentation inducer project, primary screen (AID 1152); conditions: higher = more signal, called active from +8 up or from −8 down;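 further: E. coli MC1000 strain DRC41 lacking acrAB efflux pump and sulA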
[2] = probe aLefty1 binding on compound microarray – biochemical, small-molecule microarray, 635/667 nm fluorescence, primary screen (AID 1153); conditions: higher = more signal;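 further: score merges spot fluorescence with signal-to-noise ratio from the scanned slide images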
[3] = plasmodial surface anion channel blockers, osmotic lysis – cell-based, P. falciparum Indochina, OD700, 1 h, primary screen (AID 1154); conditions: P. falciparum Indochina infected RBC osmotic lysis, higher = more signal, called active from +8 up or from −8 down
[4] = plasmodial surface anion channel blockers, osmotic lysis – cell-based, P. falciparum Indochina, OD700, 2 h, primary screen (AID 1155);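 further: lysis reports solute entry through the parasite surface anion channel PSAC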; conditions: P. falciparum Indochina infected erythrocytes, higher = more signal, called active from +8 up or from −8 down
[5] = changes in parasitized red cell lysis, either direction – P. falciparum Indochina, OD700, 3 h, PSAC antagonist project, primary screen (AID 1156); conditions: P. falciparum-infected erythrocytes, osmotic lysis, higher = more signal, called active from +8 up or from −8 down
[6] = plasmodial surface anion channel blockers, osmotic lysis – cell-based, P. falciparum Indochina, OD700, 18 h, primary screen (AID 1157); conditions: P. falciparum Indochina infected erythrocytes, osmotic lysis OD700, 18 h; higher = more signal, called active from +8 up or from −8 down
[7] = S6 kinase pathway phospho-S6 level changes – cell-based, A549, cytoblot, luminescence, serum-stimulated, primary screen (AID 1158); conditions: 5 h, higher = more signal;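 further: serum-stimulated A549 lung adenocarcinoma cells; signal is phosphorylated S6 detected by cytoblot immunostaining with HRP secondary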
[8] = molecular target: NADPH oxidase 2 (Homo sapiens) (UniProt P04839); experiment: compounds shifting NOX2 Amplex Red fluorescence – cell-based, HEK293-NOX2, PMA-stimulated, NOX inhibitor project, primary screen (AID 1159); conditions: 45 min, higher = more signal, called active from +8 up or from −8 down; further: test concentration not given here
[9] = molecular target: NADPH oxidase 4 (Homo sapiens) (UniProt Q9NPH5); experiment: compounds shifting NOX4 Amplex Red fluorescence – cell-based, HEK293-NOX4, tetracycline-induced, NOX inhibitor project, primary screen (AID 1160); conditions: HEK293-NOX4, Amplex Red H2O2 fluorescence, 45 min; higher = more signal, called active from +8 up or from −8 down
[10] = molecular target: NADPH oxidase 5 (Homo sapiens) (UniProt Q96PH1); experiment: compounds shifting NOX5 Amplex Red fluorescence – cell-based, HEK293-NOX5, NOX inhibitor project, primary screen (AID 1161); conditions: HEK293-NOX5, ionomycin, 45 min, higher = more signal
Sequence of NADPH oxidase 5 (Homo sapiens) (Q96PH1 whole entry, looked up): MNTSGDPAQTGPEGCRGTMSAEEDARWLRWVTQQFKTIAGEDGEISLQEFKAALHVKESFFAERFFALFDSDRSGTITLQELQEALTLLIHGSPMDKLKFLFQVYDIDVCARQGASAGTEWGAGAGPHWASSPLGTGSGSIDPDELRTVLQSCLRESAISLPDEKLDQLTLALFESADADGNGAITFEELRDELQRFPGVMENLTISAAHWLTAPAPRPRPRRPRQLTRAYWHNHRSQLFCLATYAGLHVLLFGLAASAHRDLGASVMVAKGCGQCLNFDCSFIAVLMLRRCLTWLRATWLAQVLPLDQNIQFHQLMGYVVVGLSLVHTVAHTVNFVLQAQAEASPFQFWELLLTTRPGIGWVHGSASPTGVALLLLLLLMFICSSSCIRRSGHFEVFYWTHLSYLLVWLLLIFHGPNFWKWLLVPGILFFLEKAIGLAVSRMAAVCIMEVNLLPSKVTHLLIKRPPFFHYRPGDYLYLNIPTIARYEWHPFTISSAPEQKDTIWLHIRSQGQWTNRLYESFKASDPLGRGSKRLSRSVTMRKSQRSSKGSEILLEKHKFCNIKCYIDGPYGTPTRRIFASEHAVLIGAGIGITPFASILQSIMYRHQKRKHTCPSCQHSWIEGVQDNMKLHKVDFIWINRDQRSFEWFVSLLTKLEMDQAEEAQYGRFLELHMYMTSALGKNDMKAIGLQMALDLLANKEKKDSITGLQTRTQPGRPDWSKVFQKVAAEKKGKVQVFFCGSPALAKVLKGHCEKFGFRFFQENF

Sequence of NADPH oxidase 4 (Homo sapiens) (Q9NPH5 whole entry, looked up): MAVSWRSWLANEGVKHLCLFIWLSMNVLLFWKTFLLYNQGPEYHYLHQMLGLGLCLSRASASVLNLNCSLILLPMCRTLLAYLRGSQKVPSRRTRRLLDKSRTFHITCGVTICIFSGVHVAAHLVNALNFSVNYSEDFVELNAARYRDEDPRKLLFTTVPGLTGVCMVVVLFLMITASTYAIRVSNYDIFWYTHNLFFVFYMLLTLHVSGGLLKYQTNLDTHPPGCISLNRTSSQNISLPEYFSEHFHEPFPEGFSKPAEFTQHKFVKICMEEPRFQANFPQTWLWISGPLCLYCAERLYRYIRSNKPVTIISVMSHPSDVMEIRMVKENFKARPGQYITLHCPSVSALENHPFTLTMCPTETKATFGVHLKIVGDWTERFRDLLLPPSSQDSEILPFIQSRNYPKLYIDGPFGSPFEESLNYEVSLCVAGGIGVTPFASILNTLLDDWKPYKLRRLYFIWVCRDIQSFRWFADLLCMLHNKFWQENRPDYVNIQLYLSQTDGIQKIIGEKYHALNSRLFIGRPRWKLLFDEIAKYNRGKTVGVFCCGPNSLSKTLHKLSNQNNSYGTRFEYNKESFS
Sequence of NADPH oxidase 2 (Homo sapiens) (P04839 whole entry, looked up): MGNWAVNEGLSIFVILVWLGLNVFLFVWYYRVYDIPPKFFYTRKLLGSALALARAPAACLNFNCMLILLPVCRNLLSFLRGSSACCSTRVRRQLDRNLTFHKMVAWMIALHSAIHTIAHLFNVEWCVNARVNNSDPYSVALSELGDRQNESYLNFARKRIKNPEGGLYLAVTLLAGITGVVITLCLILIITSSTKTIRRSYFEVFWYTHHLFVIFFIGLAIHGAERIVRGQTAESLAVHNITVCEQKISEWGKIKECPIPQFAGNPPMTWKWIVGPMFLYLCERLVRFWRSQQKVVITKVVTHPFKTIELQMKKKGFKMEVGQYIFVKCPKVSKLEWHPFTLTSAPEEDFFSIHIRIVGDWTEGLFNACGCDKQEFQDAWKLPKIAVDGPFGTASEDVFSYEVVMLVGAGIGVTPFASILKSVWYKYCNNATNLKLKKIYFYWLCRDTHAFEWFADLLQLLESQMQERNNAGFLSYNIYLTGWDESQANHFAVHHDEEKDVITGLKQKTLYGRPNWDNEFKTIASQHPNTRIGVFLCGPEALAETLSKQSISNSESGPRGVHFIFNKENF

Row | Structure (SMILES) | z-score [1] | composite z-score [2] | z-score [3] | z-score [4] | z-score [5] | z-score [6] | z-score [7] | z-score [8] | z-score [9] | z-score [10]
1 | C=C(C)C1CN([C@H](CO)c2ccccc2)C(=O)/C1=C\c1ccccc1 (stereo not given in full) | 1.01 (inactive) | -0.147 | -0.0012 (inactive) | -0.916 (inactive) | -0.683 (inactive) | -1.8 (inactive) | 1.59 | -0.00303 (inactive) | 0.0494 (inactive) | -1.27
2 | COCCOC(=O)N1C(=O)[C@@]2(c3cc(C#CCNC(N)=O)ccc31)[C@H](C(N)=O)[C@H]1C(=O)O[C@H](c3ccccc3)[C@H](c3ccccc3)N1[C@@H]2c1ccc(O)cc1 | 0.989 (inactive) | 0.316 | 1.65 (inactive) | -0.132 (inactive) | -1.12 (inactive) | 0.141 (inactive) | 0.189 | 0.161 (inactive) | -0.181 (inactive) | 0.00933
3 | COCCOC(=O)N1C(=O)[C@@]2(c3cc(C#CCNC(N)=O)ccc31)[C@H](c1ccc(O)cc1)N1[C@H](c3ccccc3)[C@H](c3ccccc3)OC(=O)[C@H]1[C@@H]2C(=O)N1CCc2cc(OC)c(OC)cc2C1 | -0.872 (inactive) | 0.208 | 1.67 (inactive) | 0.13 (inactive) | 0.018 (inactive) | 0.148 (inactive) | -0.0879 | 1.15 (inactive) | -0.909 (inactive) | 0.891
4 | O=C1O[C@H](c2ccccc2)[C@H](c2ccccc2)N2[C@H]1[C@@H](C(=O)N1CCN(c3ncccn3)CC1)[C@]1(C(=O)Nc3ccc(C#CC4(O)CCCCCC4)cc31)[C@H]2c1ccc(O)cc1 | 2.51 (inactive) | 0.0903 | 0.36 (inactive) | 0.88 (inactive) | 1.09 (inactive) | 0.566 (inactive) | 1.37 | 1.24 (inactive) | 0.663 (inactive) | 1.22
5 | COc1ccc([Si](C)(C)[C@@H]2[C@@H](CC(=O)N(CCO)Cc3ccccc3)O[C@]3(C(=O)N(Cc4cccc(I)c4)c4ccccc43)[C@H]2C)cc1 | -0.307 (inactive) | 0.0464 | 4.63 (inactive) | 1.5 (inactive) | -0.0382 (inactive) | 1.14 (inactive) | 0.32 | -0.953 (inactive) | 1.19 (inactive) | 1.43
6 | [N-]=[N+]=NCc1ccccc1C[C@@]1(C(=O)NCCN2CCOCC2)N=C(c2ccc(OCCCO)cc2)O[C@@H]1c1ccccc1 | -1.58 (inactive) | 0.546 | 25.3 (active) | 11.7 (active) | 1.44 (inactive) | 1.65 (inactive) | -0.28 | -1.48 (inactive) | 0.731 (inactive) | 1.27
7 | C=CC[C@]1(C(N)=O)N=C(c2ccc(OCCCO)cc2)O[C@H]1c1ccccc1N=[N+]=[N-] | 2.21 (inactive) | 0.408 | 33.4 (active) | 30.8 (active) | 2.17 (inactive) | 9.7 (active) | -0.0547 | -1.77 (inactive) | 0.627 (inactive) | 0.189
8 | O=C1NC(=O)C2C1C=CC(C(O)c1ccc(F)cc1)N2Nc1ccc(Cl)cc1Cl (stereo not given) | -1.89 (inactive) | -0.017 | 3.43 (inactive) | 0.615 (inactive) | -0.695 (inactive) | 1.22 (inactive) | 0.0765 | -0.018 (inactive) | -5.68 (inactive) | -3.23
9 | [N-]=[N+]=NCc1ccccc1[C@H]1OC(c2ccc(OCCCO)cc2)=N[C@@]1(CCS(=O)(=O)c1ccccc1)C(=O)O | -0.123 (inactive) | 0.328 | 20.5 (active) | 6 (inactive) | 0.471 (inactive) | 1.06 (inactive) | -0.497 | 1.09 (inactive) | 1.09 (inactive) | 2.1
10 | COCCCNC(=O)[C@@]1(c2ccc([N+](=O)[O-])cc2)CC(=O)N(C2CCCCC2)[C@@H]1c1ccc(CO)cc1I | 0.725 (inactive) | -0.208 | 12.6 (active) | 1.35 (inactive) | 3.44 (inactive) | 1.11 (inactive) | 0.107 | 1.78 (inactive) | 0.381 (inactive) | 2.07
11 | C=C(C(=O)CC[C@@H](OC(=O)c1ccccc1-c1ccccc1C(=O)O)c1ccc(CO)o1)C(C)C | -0.796 (inactive) | 0.0945 | 0.897 (inactive) | 0.192 (inactive) | 0.365 (inactive) | 0.0861 (inactive) | -0.535 | 1 (inactive) | -0.593 (inactive) | -0.213
12 | C=CCN1C(=O)[C@@]2(O[C@@H](CCO)[C@H]([Si](C)(C)c3ccc(OC)cc3)[C@H]2C)c2cc(N3CCCCC3=O)ccc21 | 0.424 (inactive) | 0.102 | 23.8 (active) | 7.85 (inactive) | -0.302 (inactive) | 1.9 (inactive) | 1.44 | -1.63 (inactive) | -0.258 (inactive) | -0.607
13 | COC(=O)c1c2oc(c1C(=O)OC)C(=O)N[C@H](Cc1ccccc1)Cn1cc(nn1)C1(CCCCC1)NC(=O)N[C@H](CO)CC2 | 2.53 (inactive) | -0.104 | 0.96 (inactive) | 0.166 (inactive) | 0.789 (inactive) | 0.286 (inactive) | 0.274 | -0.0295 (inactive) | 1.77 (inactive) | 0.431
